# High-throughput results as filed in PubChem.
# V-ATPase pH: yeast V-ATPase proton transport regulation by pHLuorin | 0.37% of 350,000 active | AID 504577 | S. cerevisiae, pHLuorin cytosolic pH fluorescence | response, % at 10 µM; in the data active = response mostly above about 7.3%, no sharp cut-off; inactive = mostly below about 5.4%; note: actives read high
# Rce1 inhib: yeast Ras-converting enzyme inhibition. 0.27% of 290,000 active. Q03530. yeast membranes, quenched prenylated peptide cleavage fluorescence. calls only. AID 2563;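 active = fall in fluorescence gain of 50% or more versus controls, with final raw signal at or below 3038400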;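 note: plate controls were neutral control wells for no effect and wells lacking membranes for full effect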
# NPR2 activator: GC-B (human) receptor activation; P20594; HEK293-GC-B cells, CNP EC30, cGMP TR-FRET; 0% at EC30 CNP, 100% saturating CNP; activation, % at 10 µM; 0.11% of 370,000 active; AID 1920062;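 active = activation at 10 µM reaching about 35% in either raw or pattern-adjusted values, limit read from the data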
# NSD2 inh: NSD2 (human) methyltransferase inhibition | NSD2 peptide methylation, AlphaScreen, 120 min | inhibition, % at 12.5 µM | 0.54% of 310,000 active; in the data active = inhibition above about 50%
# Target sequence (O96028 whole entry, looked up): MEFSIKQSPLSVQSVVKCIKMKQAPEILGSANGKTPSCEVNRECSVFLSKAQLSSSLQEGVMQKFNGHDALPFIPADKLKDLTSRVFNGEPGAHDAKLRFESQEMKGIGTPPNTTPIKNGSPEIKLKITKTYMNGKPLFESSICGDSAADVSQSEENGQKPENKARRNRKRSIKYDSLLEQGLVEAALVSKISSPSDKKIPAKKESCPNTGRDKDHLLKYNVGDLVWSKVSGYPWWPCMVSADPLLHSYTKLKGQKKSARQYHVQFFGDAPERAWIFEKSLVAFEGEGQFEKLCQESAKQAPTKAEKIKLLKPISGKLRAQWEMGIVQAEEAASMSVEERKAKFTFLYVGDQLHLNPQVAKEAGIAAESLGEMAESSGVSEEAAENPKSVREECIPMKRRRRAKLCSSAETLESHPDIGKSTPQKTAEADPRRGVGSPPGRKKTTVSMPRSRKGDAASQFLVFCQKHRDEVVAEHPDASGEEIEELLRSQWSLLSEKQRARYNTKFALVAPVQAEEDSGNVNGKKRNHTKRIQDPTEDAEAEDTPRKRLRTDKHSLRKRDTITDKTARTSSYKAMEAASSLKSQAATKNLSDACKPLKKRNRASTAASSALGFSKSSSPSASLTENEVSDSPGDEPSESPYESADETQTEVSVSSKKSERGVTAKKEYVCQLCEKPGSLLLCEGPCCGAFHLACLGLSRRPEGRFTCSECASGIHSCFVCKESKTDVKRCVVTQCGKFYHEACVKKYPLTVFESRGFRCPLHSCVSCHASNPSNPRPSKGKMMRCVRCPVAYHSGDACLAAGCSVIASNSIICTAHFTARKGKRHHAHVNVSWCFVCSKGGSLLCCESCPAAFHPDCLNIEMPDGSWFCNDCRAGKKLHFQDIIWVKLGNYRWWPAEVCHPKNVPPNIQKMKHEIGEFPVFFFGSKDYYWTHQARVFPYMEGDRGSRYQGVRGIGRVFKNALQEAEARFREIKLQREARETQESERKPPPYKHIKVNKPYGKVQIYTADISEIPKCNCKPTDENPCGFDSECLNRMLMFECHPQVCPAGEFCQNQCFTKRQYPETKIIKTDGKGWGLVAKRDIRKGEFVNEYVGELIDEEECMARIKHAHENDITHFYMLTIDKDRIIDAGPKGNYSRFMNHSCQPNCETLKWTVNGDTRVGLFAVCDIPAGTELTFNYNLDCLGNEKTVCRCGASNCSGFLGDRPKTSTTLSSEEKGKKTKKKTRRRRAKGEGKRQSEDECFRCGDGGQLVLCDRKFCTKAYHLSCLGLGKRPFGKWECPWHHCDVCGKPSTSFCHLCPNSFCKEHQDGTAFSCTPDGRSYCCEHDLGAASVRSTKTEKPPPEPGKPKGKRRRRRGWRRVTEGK
# GC-A act: GC-A (human) enzyme activation; P16066; HEK293 GC-A cells, cGMP TR-FRET, EC30 ANP; 0% at EC30 ANP, 100% saturating ANP; activation, % at 10 µM; 0.14% of 370,000 active; in the data active = activation above about 40%
# Efflux pump inh: inhibitors of Candida antifungal efflux pumps expressed in yeast; inhibition, % at 10 µM; S. cerevisiae Candida pump triplex, Nile Red efflux; 0.44% of 330,000 active;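 active = plate passing quality check with inhibition over a set limit, or well fluorescence over plate mean plus 4 SD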;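 note: Nile Red retained in pooled yeast measured as flow cytometry median fluorescence; 0% = buffer negative control and 100% = Enniatin B positive control; higher means more Nile Red kept so more efflux inhibition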
# An asterisk follows results filed as active; i = inactive; · = no result shown; + = active, no number. In the library only some 1.6% were active in any assay of this set; here they are far more common.
SMILES,V-ATPase pH,Rce1 inhib,NPR2 activator,NSD2 inh,GC-A act,Efflux pump inh
C=CCN1[C@H](CO)[C@H](c2ccc(Br)cc2)[C@@H]1C#N,·,·,-6,·,-2,·
Brc1ccc(COc2ncnc3ccccc23)cc1,-3,i,6,-4,-4,0
O=C(N/N=C/c1ccccc1O)c1ccc2c(c1)OCO2,-3,i,3,14,0,0
CCOc1cccc(-c2nn(-c3ccccc3)cc2/C=C(/C#N)C(=O)NCCCn2ccnc2)c1,1,+,9,-1,4,0
CCCOc1ccc(-c2c(C(=O)N/N=C/c3cccs3)nnn2-c2nonc2N)cc1,1,+,·,-2,·,0
Cc1nc2c(C)cccn2c(=O)c1NC(=O)COc1ccccc1,3,+,3,3,0,0
CSc1ncc(C(=O)O)c(C)n1,1,i,-1,·,3,0
Nc1ccc2c(C(F)(F)F)cc(C(F)(F)F)nc2n1,1,+,0,-2,1,0
COC(=O)C1CN(C2CCCC2)CCS(=O)(=O)N1Cc1ccccc1 (stereo not given),·,·,-3,·,3,·
CCn1c(SCC(=O)Nc2cc(C)on2)nc2c([nH]c3ccccc32)c1=O,-2,i,-1,-3,59*,0
CC(C)(C)c1ccc(-c2nnc3sc(COc4ccccc4)nn23)cc1,·,·,-1,-1,-3,·
Cc1ccc(S(=O)(=O)N2CCOCC2)cc1NC(=O)CNc1ccccc1N1CCCC1=O,22*,·,5,-2,3,·
CC(NC(=O)COC(=O)COc1ccc(C(=O)c2ccccc2)cc1)c1ccccc1 (stereo not given),1,·,8,-3,65*,0
O=C(O)c1ccc(-n2c(-c3cc(-c4ccco4)[nH]n3)n[nH]c2=S)cc1,·,i,2,2,1,0
CCOc1ccc(-c2c(C(=O)N/N=C(\C)c3ccco3)nnn2-c2nonc2N)cc1,-1,i,2,1,2,0
O=C(O)CC1c2ccccc2CCN1S(=O)(=O)c1ccccc1 (stereo not given),0,i,6,0,5,0
COc1cccc(CNC(=O)COC(=O)CNC(=O)c2ccc(-c3ccccc3)cc2)c1,11,·,8,0,47*,0
O=C(CCc1ccccc1)N[C@H]1[C@@H](OC(=O)c2cccnc2)CCC[C@]12C(=O)N(Cc1ccccc1)c1ccccc12,·,·,-11,·,-12,·
C[C@H]1[C@@H](OC(=O)N2CCN(c3ccccc3)CC2)CC[C@@]23CCCN2C(=O)CCC[C@@H]13,·,·,2,·,-2,·
CN1CCN(Cc2nc(N)nc(Nc3ccc4c(c3)OCCO4)n2)CC1,-5,i,6,·,5,0
Nc1c(N2CCCC2)cc(Cl)c2nonc12,2,i,·,·,·,0
CCCOc1ccc(/C=C2/C(=O)ON=C2C)cc1Cl,9,i,16,10,45*,0
c1cncc(-c2nc(NCc3ccc4c(c3)OCO4)c3ccccc3n2)c1,3,i,59*,·,53*,0
CCNC(=S)N/N=C/c1cn(Cc2ccc(F)cc2)c2ccccc12,1,i,42*,2,35,-2
CCC(=O)Nc1cccc(NC(=O)c2ccc(C)cc2Cl)c1,16*,i,2,-1,5,0
SMILES,V-ATPase pH,Rce1 inhib,NPR2 activator,NSD2 inh,GC-A act,Efflux pump inh
CC1CN(Cc2c(O)ccc3c2oc(=O)c2ccccc23)CC(C)O1 (stereo not given),4,i,-3,98*,2,0
CN(CCC#N)C(=O)COC(=O)/C=C/c1cccs1,-2,i,4,1,3,0
C=CCn1cc(-c2ccccc2)cc(C#N)c1=O,0,+,-1,0,5,0
CC(C)(C)N(Cc1cn(Cc2ccccc2)nn1)S(=O)(=O)c1ccc(N2CCCC2)cc1Br,·,·,2,·,0,·
Cc1ccc(S(=O)(=O)c2cn(C)c3cc(N4CCOCC4)c(F)cc3c2=O)cc1,-4,+,26,-3,25,0
CC(C)[C@H](NC(=O)[C@@H]1CCCN1)C(=O)N1CCC2CCN(S(=O)(=O)c3ccccc3)CC21 (stereo not given in full),·,·,13,·,4,·
COc1ccc(C(CCN2CCCC2)c2c(OC)cc(OC)c3c(-c4ccccc4)cc(=O)oc23)cc1 (stereo not given),-9,i,-1,·,2,0
CCCCCCCCCCCCCCCC[N+](C)(C)CC,-1,i,5,·,-21,1.8*
O=C(CSc1nnc(-c2cnccn2)n1-c1ccccc1)Nc1ccc2c(c1)OCCO2,·,·,1,1,-2,·
C=C(C)/C=C1/CN(Cc2ccc3c(c2)OCO3)C(=N)N1C(=O)OCc1ccccc1,·,·,7,·,3,·
OC1CCN(C(c2ccc3ncccc3c2)c2nnnn2C2CCCCC2)CC1 (stereo not given),1,+,0,·,-3,0
O=C(O)CCc1ccc(-c2cccs2)n1Cc1ccco1,4,+,0,4,3,0
COC(=O)[C@H]1C[C@@]2(N3CCCCC3)c3ccccc3N[C@H]2N1S(=O)(=O)c1ccc(C)cc1,·,·,-1,·,-5,·
CCOCc1cc(C)[nH]c(=O)c1C#N,-4,+,1,·,-1,0
COc1ccc(C#CCN(C)/C(N)=N/C(=O)OCc2ccccc2)cc1,·,·,7,·,-1,·
COc1ccc(OC)c(-c2cc(C(=O)N3CCN(c4ccccc4)CC3)no2)c1,18*,i,-2,·,2,0
CC1(C)Cc2c(sc3c2c(=N)n(Cc2ccco2)c(=O)n3Cc2ccc(Cl)cc2)CO1,1,i,35*,-2,24,0
COC(=O)CNC(=O)[C@H](Cc1ccccc1)NC1(C(=O)NCCc2c[nH]c3ccccc23)CCCCC1,·,·,-6,-5,-3,·
CN(C)C(=O)COc1ccc2ccc(=O)oc2c1,2,+,0,-2,-6,0
O=C(NC1CCCc2ccccc21)c1cc(F)cc(F)c1 (stereo not given),0,i,-3,0,-3,0
C/C(=N\NS(=O)(=O)c1ccc(Br)cc1)c1ccncc1,-2,i,0,0,2,0
CC1=NN(c2cc(Cl)c(S(=O)(=O)O)cc2Cl)C(=O)C1,5,·,8,6,5,·
